According to publication PMC4552634, “A New Set of Chemical Starting Points with Plasmodium falciparum Transmission-Blocking Potential for Antimalarial Drug Discovery” (PLoS ONE, 2015):
Where two headings read alike, the source gives them in different places. Hit rate of the full screen: of about 13,000 compounds, about 3,200 (25%) showed an effect of 50% or more. The list shows a part of the results.

System: P. falciparum stage V gametocytes
Parameters: BacTiter-Glo ATP luminescence viability of purified stage V gametocytes in 384-well plates, per cent inhibition versus DMSO
Conditions: 48 h, 5 µM, inhibitor

| Compound | % Inhibition | % Inhibition (% Inhibition) |
| --- | --- | --- |
| CN1CCc2cc(NC(=O)c3cc4ccccc4s3)cc(-c3ccccc3)c2CC1 [TCMDC-141733] | 18.19% |  |
| CC(C)NCc1cccc(-c2ccc(-c3nc4ccc(C(F)(F)F)cc4[nH]3)cc2)c1 [TCMDC-132742] | -56.16% |  |
| CNCCNCc1cccc(-c2ccc(-c3nc4cc(C(F)(F)F)ccc4[nH]3)s2)c1.O=C(O)C(F)(F)F [TCMDC-132830] | 50.68% |  |
| CC1(C)NC(N)=NC(=N)N1OCCSCCON1C(=N)N=C(N)NC1(C)C [TCMDC-131648] | 6.143% |  |
| Nc1ncc(-c2cc3ccccc3o2)c(N)n1 [TCMDC-137177] | 18.48% |  |
| O=C(c1cccc(Cl)c1)N1CCN(c2ccc([N+](=O)[O-])c(NC3CC3)c2)CC1 [TCMDC-125827] | 67.12% |  |
| COc1cc(NC(=O)NC(CCN2CCC3(CCc4ccccc43)CC2)c2ccc(Cl)c(Cl)c2)cc(OC)c1OC (centres unmarked) [TCMDC-141765] | -19.84% |  |
| COc1cc2c(cc1OC)CC(NCc1ccc(-c3ccc4nc[nH]c4c3)cc1)C2 [TCMDC-133474] | 37.11% |  |
| Cc1cc(N2CCCC2)nc(Nc2ccc(NC(=O)C(C)Oc3ccccc3)cc2)n1 (stereo not drawn) [TCMDC-124968] | 18.82% |  |
| CC(C)(C)c1cc(C(=O)Nc2ccc(C(=N)N)cc2)c(O)c(C(C)(C)C)c1 [TCMDC-136316] | 24.98% |  |
| CCOc1ccc(C(=O)Nc2cc(Br)c3c(c2)CNCC3)cc1Cl [TCMDC-139730] | 27.05% |  |
| CCCCCn1c(Sc2ccc(C#N)c([N+](=O)[O-])c2)nnc1-c1cc(OC)cc(OC)c1 [TCMDC-135588] | -41.27% |  |
| O=C(Nc1ccccc1C(F)(F)F)NC1CCC(CN2CCC(c3c[nH]c4ccccc34)CC2)CC1 (centres unmarked) [TCMDC-140177] |  | -23.5% |
| CCN(CC)CCNc1ccc(Nc2ccnc3cc4ccccc4cc23)cc1 [TCMDC-123498] | 93.37% |  |
| Cc1cc(C)cc(OCC(O)CN(Cc2cc(Cl)cc(Cl)c2)C(=O)Nc2ccc(Cl)cc2)c1 (centres unmarked) [TCMDC-141475] | 25.73% |  |
| CS(=O)(=O)c1ccc(-c2cc(C(F)(F)F)nc(N[C@@H]3CCCC[C@H]3OCc3ccccc3)n2)cc1 [TCMDC-138567] | -4.461% |  |
| CN1CCN(c2ccnc3ccc(NC(=O)Cc4ccc5ccccc5c4)cc23)CC1 [TCMDC-139351] | 4.671% |  |
| Cc1cccc2[nH]c(-c3ccc(-c4cccc(CNCCN(C)C)c4)cc3)nc12 [TCMDC-132682] | 17.36% |  |
| O=C(/C=C/c1ccc(C(F)(F)F)cc1)NCCCCCN1CCN(C(=O)Nc2ccc(F)c(Cl)c2)CC1 [TCMDC-136096] | 8.329% |  |
| O=C(NCc1ccccc1)NC(CCCN1CCC(Oc2cccc(Cl)c2)CC1)c1ccc(Cl)c(Cl)c1 (stereo not drawn) [TCMDC-141903] | -17.97% |  |
| Cc1ccc2[nH]c(C3CCCNC3)c(-c3ccncc3)c2c1 (centres unmarked) [TCMDC-134505] | 76.33% |  |
| CCNC(=O)c1cc(S(=O)(=O)N2CCN(c3ccccn3)CC2)cs1 [TCMDC-124848] | 88.58% |  |

| Compound | % Inhibition | % Inhibition (% Inhibition) |
| --- | --- | --- |
| Cc1cc(N(C)C)nc(Nc2ccc(NS(=O)(=O)c3ccccc3)cc2)n1 [TCMDC-124952] | 7.952% |  |
| CCCc1cc(C(=O)N[C@@H](Cc2ccccc2)[C@H](O)CNC(C)C)c(F)c(N2CCCC2=O)c1 [TCMDC-135418] | 10.92% |  |
| CC(=NNc1nc2ccccc2s1)c1ccccn1 [TCMDC-124267] | 64.52% |  |
| O=C(Nc1ccccc1C(F)(F)F)NC1CCC(CN2CCC(c3c[nH]c4ccccc34)CC2)CC1 (centres unmarked) [TCMDC-140197] |  | 5.962% |
| COc1cc(Nc2ccnc3ccc(C(C)(C)C)cc23)cc(OC)c1OC [TCMDC-138886] | -36.54% |  |
| COc1ccc(C[C@H](N)C(=O)N[C@H]2[C@@H](O)[C@H](n3cnc4c(N(C)C)ncnc43)O[C@@H]2CO)cc1 [TCMDC-123493] |  | 123.8% |
| Cn1nc(-c2ccc(S(=O)(=O)NC3CCC(CN4CCC(c5c[nH]c6ccccc56)CC4)CC3)s2)cc1C(F)(F)F (centres unmarked) [TCMDC-140174] |  | 96.23% |
| COc1ccc2ccccc2c1CCCCN1CCN(CC(c2ccc(F)cc2)N2CCC(N3CCCC3)CC2)CC1 (stereo not drawn) [TCMDC-135866] | 9.799% |  |
| Cn1nc(-c2ccc(S(=O)(=O)NC3CCC(CN4CCC(c5c[nH]c6ccccc56)CC4)CC3)s2)cc1C(F)(F)F (centres unmarked) [TCMDC-140166] |  | 62.77% |
| CC(CN(C)C)C(=O)Nc1cccc(-c2ccc(-c3nc4cc(F)ccc4[nH]3)s2)c1 (centres unmarked) [TCMDC-137114] | -16.25% |  |
| O=C(NCc1cccc(C(F)(F)F)c1)c1ccc(CNC(=O)c2ccc(O)c(-c3ccc(Cl)c(Cl)c3)c2)cc1 [TCMDC-140834] | 9.818% |  |
| O=C(NCCCCCN1CCC(c2c[nH]c3ccccc23)CC1)Nc1ccc(I)c(Cl)c1 [TCMDC-139202] | -23.12% |  |
| COc1ccc(NC(=O)/C=C/c2ccc(-c3ccc(-c4noc(C)n4)cc3)cc2)cc1OCCN(C)C [TCMDC-138985] | 62.93% |  |
| COc1cc2ncnc(NCCc3ccccc3Cl)c2cc1OC [TCMDC-139495] | 5.438% |  |
| N#Cc1ccc(CN2CCC(Oc3ccc(NC(=O)c4ccccc4)cc3Cl)CC2)cc1 [TCMDC-133958] | 11.07% |  |
| CN(C)CCN(Cc1ccccc1-c1ccc(CNCCc2ccccc2)cc1)C(=O)NC1CCCCC1 [TCMDC-140626] | 107.8% |  |
| Cc1cc(NC(=O)[C@H](CC2CCCCC2)Nc2ccc(C#N)c3ccccc23)ccc1F [TCMDC-136627] | 3.721% |  |
| CCCc1ccc(NC(=O)c2cccc(CN3CCCN(Cc4cccc(C#N)c4)CC3)c2)cc1 [TCMDC-135977] | -19.91% |  |
| COc1ccc(C(=O)NC2CCN(c3ccnc4cc(Cl)ccc34)C2)cc1 (stereo not drawn) [TCMDC-133648] | 42.46% |  |
| COc1cccc(O)c1CNCC(O)c1cccc(C(F)(F)F)c1 (stereo not drawn) [TCMDC-140396] | -36.87% |  |
| NC1CCN(Cc2cccc(-c3ccc(-c4nc5ccccc5[nH]4)s3)c2)C1.O=C(O)C(F)(F)F (stereo not drawn) [TCMDC-133869] | 26.1% |  |
| CSCCCN1CCC(O)(c2ccc3oc(C(=O)Nc4ccc5sc(C)nc5c4)cc3c2)CC1 [TCMDC-124646] | 11.7% |  |

| Compound | % Inhibition | % Inhibition (% Inhibition) |
| --- | --- | --- |
| OC1CCCN(Cc2cccc(-c3ccc(-c4nc5ccccc5[nH]4)cc3)c2)C1 (centres unmarked) [TCMDC-133817] | -22.44% |  |
| O=S(=O)(NCCN1CCCC1)c1cccc(-c2cccc(CNCc3ccccc3)c2)c1 [TCMDC-132226] | 104% |  |
| CN(C)CCOc1cc(NC(=O)Nc2ccc3c(c2)CCCC3=O)ccc1I [TCMDC-139187] | -8.397% |  |
| CC(C)(C)n1nnnc1C(c1cccnc1)N(Cc1ccccc1)Cc1ccc(Cl)cc1 (centres unmarked) [TCMDC-123530] | 11.45% |  |
| Cc1cc(NCCc2ccc(O)cc2)nc(NCC(c2ccccc2)c2ccccc2)n1 [TCMDC-138305] | 99.17% |  |
| CC(C)(C)CCN1CCC(CNC(=O)c2cc(-c3cccc(C(F)(F)F)c3)cs2)C1 (centres unmarked) [TCMDC-134425] | 78.38% |  |
| O=S(=O)(ON=C1CCc2ccccc21)c1ccc(Cl)cc1 [TCMDC-125427] | 20.26% |  |
| Cc1cc(O)c(C(C)C)cc1C1(c2cc(C(C)C)c(O)cc2C)OC(=O)c2ccccc21 [TCMDC-123951] | -40.8% |  |
| CCn1c2ccccc2c2cc(Cc3cnc(N)nc3N)ccc21 [TCMDC-131929] | 0.5194% |  |
| O=C(Nc1ccc(Cl)cc1)c1cccc(CN2CCCN(Cc3cccc(O)c3)CC2)c1 [TCMDC-135963] | -7.455% |  |
| C#CCOc1ccc(CC(C)NCC(O)c2cccc(C(F)(F)F)c2)cc1 (stereo not drawn) [TCMDC-131480] | 12.31% |  |
| COc1cc(NCCCNCc2cn(Cc3cc(Br)cc(Br)c3)c3ccccc23)nc2ccccc12 [TCMDC-140677] | 108.1% |  |
| COc1cc(NC(=O)c2c(-c3c(F)cccc3Cl)noc2C)c(OC)cc1Cl [TCMDC-123635] | 20.08% |  |
| O=C(Nc1ccc(OC2CCN(Cc3ccccc3)C2)c(Cl)c1)c1cccs1 (centres unmarked) [TCMDC-133970] | 30.53% |  |
| CCCNCc1ccc(-c2ccc(CN(CCOC)C(=O)CC3CCCC3=O)cc2)nc1 (centres unmarked) [TCMDC-141532] | 3.565% |  |
| CC(C)c1ccc(CN(C)CCCCNC(=O)c2ccc(NC(=O)c3ccc(Cl)cc3)cc2)cc1 [TCMDC-138505] | 20.72% |  |
| CCc1nc(N)nc(N)c1-c1ccc(Cl)cc1 [TCMDC-125860] | 8.374% |  |
| CN(c1cc(NC(=O)c2cccs2)ccn1)C1CCN(Cc2cccc(C#N)c2)CC1 [TCMDC-134970] | 39.85% |  |
| COc1ccc2nccc(N3CCC(SCCNCc4cc5c(cn4)OCCO5)C3)c2n1 (stereo not drawn) [TCMDC-134286] | 24.01% |  |
| CCOc1cc2ncnc(Nc3cc(Cl)c(Cl)c(Cl)c3)c2cc1OCC [TCMDC-131926] | 9.404% |  |
| COc1ccc(C[C@H](N)C(=O)N[C@H]2[C@@H](O)[C@H](n3cnc4c(N(C)C)ncnc43)O[C@@H]2CO)cc1 [TCMDC-123927] |  | 96.23% |
